PrPC TRFRET: cell surface PrPC inhibition, primary TR-FRET screen; P04156; TR-FRET read-out; inhibition, % at 13.8 µM; 370,000 compounds, 0.43% hits; AID 720596; in the data active = inhibition above about 24%; also: 0% = median of the test wells and 100% = reference compound wells
FBA Mtb inh: inhibits M. tuberculosis FBA enzyme; P9WQA3; purified M. tuberculosis FBA, fluorescence read-out; inhibition, % at 1 µM; 360,000 compounds, 2.3% hits; AID 588726; in the data active = inhibition above about 27%;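 also: 0% = vehicle and 100% = reference inhibitor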
Target sequence (P9WQA3 whole entry, looked up): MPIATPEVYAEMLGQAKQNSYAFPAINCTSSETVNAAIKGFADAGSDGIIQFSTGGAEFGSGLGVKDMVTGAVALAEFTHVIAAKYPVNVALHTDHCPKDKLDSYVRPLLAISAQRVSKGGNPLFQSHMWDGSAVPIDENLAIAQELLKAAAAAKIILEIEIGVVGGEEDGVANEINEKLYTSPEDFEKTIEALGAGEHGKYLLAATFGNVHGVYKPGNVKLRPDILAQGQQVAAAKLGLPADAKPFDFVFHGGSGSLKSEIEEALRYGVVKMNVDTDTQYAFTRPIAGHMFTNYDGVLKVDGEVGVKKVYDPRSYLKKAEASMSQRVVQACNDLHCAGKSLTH
GDH-TPI inh: GDH-TPI coupled enzyme inhibition counter-screen; GDH-TPI coupled enzyme counterscreen, NADH absorbance; inhibition, % at 4.8 µM; 360,000 compounds, 1.2% hits; AID 588335; in the data active = inhibition above about 30%;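 also: 0% = DMSO wells and 100% = wells lacking the enzyme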
Mtb hypoxia rep: reduces hypoxia-regulated biosensor signal in M. tuberculosis | 300,000 compounds, 0.1% hits | M. tuberculosis hypoxia-regulated fluorescent reporter, fluorescence | fluorescence inhibition, % (test concentration not listed); in the data active = fluorescence inhibition mostly above about 23%, no sharp cut-off; inactive = mostly below about 17%
Y pestis TopoI: inhibitors of Yersinia pestis topoisomerase I | Y. pestis Topo-I cleavage product accumulation, plate reader | activity, % at 10 µM | 360,000 compounds, 0.064% hits | AID 504884; in the data active = activity above about 50%, passing the limit was not always enough
PrP 5UTR inh: inhibition of PrP 5' UTR reporter expression. inhibition, % (no concentration beside the values). 340,000 compounds, 0.35% hits. cell-based PrP 5' UTR mRNA reporter, plate reader; in the data active = inhibition above about 52%; also: 0 = median of the neutral control wells
The depositor's hits bear a star; / = not tested or not shown; + = active, no number. Only some compounds are listed: those with a hit (about 3.8% of all), similar ones and a draw of the others.

SMILES	PrPC TRFRET	FBA Mtb inh	GDH-TPI inh	Mtb hypoxia rep	Y pestis TopoI	PrP 5UTR inh
CC(=O)OC1CCC2C3CCc4cc(O)ccc4C3CC[C@]12C (stereo partly drawn)	/	/	/	-1	/	/
CCN(CC)c1ccc(C=Nc2ccc(N(C)C)cc2)c(O)c1	-23	-3	54*	10	-9	-25
CCOC(=O)c1nc(Nc2ccc(C)cc2)c2ccccc2n1	4	-3	34*	6	3	5
COc1cc(C=NNc2nc3c(c(=O)n(C)c(=O)n3C)n2Cc2ccccc2)ccc1OC(=O)c1ccco1	/	/	/	9	/	/
Cc1ccc(S(=O)(=O)c2c(C)cc(-c3ccccc3)[nH]c2=O)cc1	-5	81*	28	8	6	-18
O=C(N/N=C/c1c(O)n(-c2ccccc2Cl)c(=O)c2ccccc12)C1COc2ccccc2O1 (stereo not drawn)	/	34*	15	4	1	-37
C/C(=N\Nc1ccc(C(F)(F)F)cn1)c1ccncc1	0	-2	56*	/	-1	-32
CCOC(=O)COc1ccc2cc(C(=O)OCC)c(=O)oc2c1	-16	184*	38*	-2	6	1
Cn1c(=O)c2cc(NC(=O)NCCc3ccccc3)ccc2n1Cc1ccccc1	2	127*	-4	/	-2	/
Cc1ccc(NC(=O)C(=O)c2cn(CC(=O)N3CCCCC3)c3ccccc23)cc1	2	-2	26	7	17	-5
Cc1cccn2c(=O)c3cc(C(=O)NCc4ccc(F)cc4)c(=N)n(CC4CCCO4)c3nc12 (stereo not drawn)	-35	+	0	12	-3	-12
CCN(CC)S(=O)(=O)c1ccc(N=N/C(C(C)=O)=C(/C)O)cc1	-9	-1	40*	/	6	-21
Cc1cccc(-c2noc(-c3ccccc3C(=O)NCC3CCCO3)n2)c1 (stereo not drawn)	7	5	7	/	15	-27
CC(C)C(C(=O)O)N(Cc1cccc(CN(C(C(=O)O)C(C)C)S(C)(=O)=O)c1)S(C)(=O)=O (stereo not drawn)	/	/	/	2	/	/
O=C(O)c1ccc(C=NNC(=O)c2cc3c(ccc4ccccc43)o2)cc1	/	/	/	4	/	/
CC(=O)Cc1nsc(NC(=O)c2ccc(-c3ccccc3Cl)o2)n1	4	4	33*	-77	5	-33
c1ccc2[nH]c(CNc3nc(N4CCOCC4)nc4c3ncn4-c3ccsc3)nc2c1	12	/	/	/	/	/
COc1ccc(/C=N/Nc2cn[nH]c(=O)c2Cl)cc1	-12	1	36*	/	1	-12
CCOc1cc(C=NNC(=O)c2ccc3c(c2)OCCO3)cc(Br)c1O	/	/	/	6	/	/
COC(=O)c1[nH]c2ccc(C)cc2c1NC(=O)NC1CCCCC1	3	12	7	/	4	-5
Cc1ccc(/C=c2\sc3nc(-c4ccco4)nn3c2=O)o1	/	-2	40*	/	-9	-6
CC1CN(C(C)CO)C(=O)c2cc(NC(=O)Cn3cnnn3)ccc2OC1CN(C)Cc1ccncc1 (stereo not drawn)	/	/	/	2	/	/
CCN1C(=O)C2C(c3ccc(-c4ccccc4)cc3)N3CCCC[C@@]3(C(=O)OC)C2C1=O (stereo partly drawn)	/	/	/	14	/	/
CSc1ccc(C=NN2CCN(Cc3ccc(Cl)cc3)CC2)cc1	/	/	/	-1	/	/
CC(=O)n1cc(/C=N/NC(=O)c2ccc([N+](=O)[O-])cc2)c2ccccc21	-26	-2	32*	/	-18	-20
SMILES	PrPC TRFRET	FBA Mtb inh	GDH-TPI inh	Mtb hypoxia rep	Y pestis TopoI	PrP 5UTR inh
C=C1C(=O)O[C@H]2C[C@H]1[C@@H](OC(C)=O)C/C(C)=C/CC/C(C)=C\CC[C@]2(C)O	38*	0	-14	1	16	4
Cc1c(NC(=S)N/N=C/c2ccc([N+](=O)[O-])cc2O)c(=O)n(-c2ccccc2)n1C	4	-12	48*	/	5	-21
Cc1cccc(NC(=O)c2cc([N+](=O)[O-])ccc2Cl)c1O	-23	-4	-3	-9	-1	-18
CCOc1cc(/C=N/NC(=O)c2ccc3c(c2)OCCO3)cc(Br)c1O	-5	5	41*	/	-5	-19
Cc1c(/C=N/NC(N)=O)c2ccccn2c1C(=O)c1ccncc1	-25	1	56*	/	-2	/
COc1ccc(C(=O)N/N=C/C(Br)=C/c2ccccc2)cc1	2	-8	31*	/	1	-31
Cc1ccc2nc3c(cc(C(=O)NCC4CCCO4)c(=N)n3CCCOC(C)C)c(=O)n2c1 (stereo not drawn)	-45	+	-8	8	8	-20
C#CCOC1CC(n2cnc3c(=O)[nH]c(NC(=O)C(C)C)nc32)OC1CO (stereo not drawn)	/	/	/	-2	/	/
COc1cc(Cn2c3ccc(NC(=O)CCc4ccccc4)cc3c(=O)n2C)ccc1F	16	157*	13	/	31	/
Cc1nc(N)nc(NN=Cc2ccccc2)n1	/	/	/	-11	/	/
C/C(=N\Nc1ccc(S(N)(=O)=O)cc1[N+](=O)[O-])c1ccco1	-65	-6	41*	/	-15	-14
COc1cc(/C=N\NC(=O)c2sc(N)nc2C)cc(OC)c1OC	-9	-9	41*	/	-9	-7
COc1cc(C=NNC(N)=O)ccc1OC(=O)c1ccco1	/	/	/	1	/	/
FCCCOc1ccc(-c2ccnc3ncnn23)cc1	-15	+	0	1	5	-34
CS(=O)(=O)Nc1cccc(C2=NN(C(=O)c3ccco3)C(c3cccs3)C2)c1 (stereo not drawn)	-1	-1	19	12	4	0
O=C(C=Cc1ccccc1)NC(=Cc1ccccc1)C(=O)Nc1cccc(C(=O)O)c1	/	/	/	5	/	/
COc1ccc(CCN2C(=O)c3ccccc3C2(O)c2ncc[nH]2)cc1OC (stereo not drawn)	-5	0	-8	-7	-8	-8
CC(=O)CC(O)CC(=O)C1OC(=O)CCCCCCc2ccccc21 (stereo not drawn)	/	/	/	13	/	/
CCOC1OC(C(=O)NCc2nc3ccccc3[nH]2)=CC(C)C1CCCO (stereo not drawn)	/	/	/	8	/	/
Cc1cccn2c(=O)c3cc(C(=O)NC4CCCC4)c(=N)n(CC4CCCO4)c3nc12 (stereo not drawn)	-32	+	8	3	10	-27
O=C(NN=CC1=C(N2CCOCC2)/C(=C\c2ccccc2)CC1)Nc1ccccc1	/	/	/	-8	/	/
N#C/C(=C\Nc1ccc2c(c1)OCCO2)C(=O)NCc1ccco1	1	-5	44*	2	-3	-33
COc1ccc2oc(C(=O)OCC(=O)N3CCN(S(=O)(=O)c4ccc(C)cc4)CC3)c(C)c2c1	-1	23	-2	11	36	-4

Screening data (PubChem)
